Screening results as filed in PubChem BioAssay.
Tg IFNy HTS: inhibitors of Toxoplasma gondii growth with IFN-gamma; activity change, negative = inhibition, % (test concentration not listed); actives 3.8% (n = 69,000); AID 1259416; Toxoplasma gondii growth in IFN-gamma-treated host cells; stronger effect = lower value; in the data active = activity change below about -70%, passing the limit was not always enough;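 also: host cells are HeLa cells infected with Toxoplasma gondii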
Numbers without * were called inactive; i = inactive; ! = not confirmed by another sample. The entries come from a sample that favours hits as a whole.

SMILES | Tg IFNy HTS
Cc1ccc(-c2cc(O)c3c(c2)CN(C(=O)CCN2CCCO2)CCO3)s1 | -75*
CCc1ccc(-c2noc(-c3c(O)c4cc(C)ccc4[nH]c3=O)n2)cc1 | 1
COC(=O)c1sccc1S(=O)(=O)Nc1ccc(Nc2ccccc2)cc1OC | -1
Cc1ccc(C2c3[nH]c4ccccc4c3CCN2C(=O)c2ccc(F)cc2)cc1 (stereo not drawn) | i
CN(Cc1cccc2ncccc12)C(=O)CCC1(Cc2cccc3ccccc23)CCC(=O)N1 (stereo not drawn) | 0
CC(C)(C)N(CC#Cc1ccccc1)Cc1ncccc1C(=O)O | -1
CC(CC(=O)Nc1nc(C(C)(C)C)cs1)n1cncn1 (stereo not drawn) | 5
Cc1ccc(C)c(S(=O)(=O)N2CCC3(CC2)c2ncc(-c4cccc(F)c4)n2CCN3C)c1 | -43
COc1ccccc1CNC(=O)c1ccc(-c2nc(CN3CCN(c4ccccc4)CC3)c(C)o2)cc1 | -109*
CS(=O)(=O)Nc1ccc2oc3ccccc3c(=O)c2c1 | -92*
CCn1cnnc1CCNC(=O)C(C)(C)c1ccccc1 | 16
CCN(CC)CCn1c(=O)c(Cc2ccc(OC)cc2)nc2ccccc21 | -2
O=C(CN1C(=O)CCc2cc(S(=O)(=O)N3CCCC3)ccc21)Nc1cccc(Br)c1 | -108*
CC(C)N1c2sc(-c3ccsc3)nc2CC1C(=O)N(C)C (stereo not drawn) | -9
CCc1[nH]c2c(CNC(=O)Nc3c(C)noc3C)cc(C)cc2c1C | -9
COCCNC(=O)c1ccc(-c2nc(CN3CCN(c4ccccc4)CC3)c(C)o2)cc1 | -4
CCCNC(=O)c1ccc(-c2nc(CN3CCN(c4ccccc4)CC3)c(C)o2)cc1 | 60
CC(Nc1nc(-c2nnc(-c3ccccc3)o2)nc2ccccc12)c1ccccc1 (stereo not drawn) | -94*
CCc1nc(CNC(=O)C(CC)n2cc(C(C)=O)c3ccccc32)cs1 (stereo not drawn) | -43
Cc1oc(-c2ccc(NC(=O)c3cccc(Cl)c3)cc2)nc1Cn1cccn1 | -33
N#Cc1c(N)nc(Sc2ccc(Cl)cc2)c(C#N)c1-c1ccccc1 | -92*
COc1ccc(-c2c(C)nc3ccc(Cl)cc3c2-c2ccccc2)cc1OC | -95*
COc1ccc(CN2CCN3CCN(C)C(=O)C3C2)cc1Cn1cncn1 (stereo not drawn) | 18
Cc1nc(-c2ccccc2)[nH]c(=O)c1CC(=O)NC(C)c1nc2ccccc2s1 (stereo not drawn) | 11
COc1cccc(C(=O)Nc2ccc(-c3nc(-c4cc(C)ccc4C)co3)cc2)c1 | -41
SMILES | Tg IFNy HTS
C[C@@H]1CC[C@H]2[C@@H](C)C(O)O[C@@H]3O[C@]4(C)CC[C@@H]1[C@]32OO4 (stereo partly drawn) | -82*
O=C(O)c1ccc(NS(=O)(=O)c2cccc(C(=O)O)c2)cc1 | -4
O=c1[nH]c2cc3c(cc2cc1CNc1ccc(N2CCCCC2)cc1)CCC3 | -99*
O=C(NCCc1ccccc1)c1ccccc1Cl | 248
Cc1cc(C)n(C(C)c2n[nH]c(Cc3ccccc3)n2)n1 (stereo not drawn) | 79
CCCc1nc(C(=O)N(C)Cc2nc(-c3cccc(C)c3)no2)cs1 | -4
CC(=O)NCc1cnc(C2CCCN2CC(=O)Nc2nccs2)cc1C(F)(F)F (stereo not drawn) | -12
N#Cc1cc2c(cc1C#N)N1CCCc3cccc(c31)O2 | -92*
N#Cc1c(-c2ccccc2)cc(-c2ccc(Cl)cc2)nc1N | 10
COc1nn(C)c2c1CCCN(S(=O)(=O)c1cccc(F)c1)C2 | 4
CC(C)C(=O)NCCn1cnc(-c2ccccc2)c1-c1cnc(N(C)C)s1 | -39
C/C=C/c1ccc(C2[C@@H]3CN(C(=O)NC4CCCCC4)C[C@H]2N3)cc1 (stereo partly drawn) | -22
COc1ccc(N2CCN(C(=O)c3nc(-c4cccc(F)c4)n4c3CCCCC4)CC2)cc1 | 43
Cc1ccc2cc(CN(CCO)CCO)c(=O)[nH]c2c1 | 5
Cc1nc(-c2ccc(Cl)cc2)sc1CCNC(=O)c1ccc(F)cc1 | -47
CN(C)CCN1C(=O)CO[C@H]2CN(C(=O)COc3ccccc3)C[C@@H]21 | -2
CC(=O)[C@H]1CC[C@H]2[C@@H]3CCC4=CC(=O)CC[C@]4(C)[C@H]3CC[C@]12C | -88*
O=S(=O)(c1ccccc1)N1CCC2(CCCN(CC3CCOCC3)C2)C1 (stereo not drawn) | -3
CCN1c2cc(C)ccc2-n2cccc2C12CCN(S(=O)(=O)c1ccc(OC)c(Cl)c1)CC2 | -100*
O=C(C1CCCO1)N1CCC(NCc2csc3c2CCCC3)CC1 (stereo not drawn) | 0
OC(CNCC1COc2ccccc2O1)c1ccccc1 (stereo not drawn) | -12
C[C@@H]1CCCCO[C@@H](CN(C)C(=O)C2CCCCC2)[C@H](C)CN([C@H](C)CO)C(=O)c2cc(NS(=O)(=O)c3ccccc3)ccc2O1 | 21
COc1ccc(CN2CCC3(CC2)CC(c2cccnc2)CO3)cc1 (stereo not drawn) | -13
COCc1nn(C)c2c1CN(C(=O)c1ccc[nH]1)CC2 | -13
COc1ccccc1-n1cc(C(=O)N(C)Cc2nncn2C(C)C)cn1 | 5
SMILES | Tg IFNy HTS
Cc1cccc(C(=O)NCCc2sc(-c3ccccc3)nc2C)c1 | 426
O=C1c2cccc(O)c2C(=O)c2c(O)cccc21 | 12
CCCC[P+](CCCC)(CCCC)Cc1ccc(NC(=O)[C@H](Cc2ccc3ccccc3c2)NC(=NC2CCCCC2)NC2CCCCC2)cc1 | -65
CC(C)(C)c1ccc(C(=O)N2CCN(C(=O)c3ccc(C(C)(C)C)cc3)CC2)cc1 | -49
Cc1cc(NS(=O)(=O)c2ccc(NS(=O)(=O)c3ccc(F)cc3)cc2)no1 | -31
COc1ccc(C)cc1NC(=O)Cn1c(=O)cc(-c2nc(C3CC3)no2)c2ccccc21 | -87*
CSc1sc(NC(=O)Nc2ccc(Cl)cc2)cc1S(=O)(=O)C(C)C | -84*
COC(=O)C1CCN(Cc2cccc(C(=O)Nc3nccn3C)c2)CC1 | 1
N#Cc1cccc(-c2ccc(C3[C@@H]4CN(C(=O)Cc5ccncc5)C[C@H]3N4)cc2)c1 (stereo partly drawn) | 14
Cc1ccccc1-c1cc(N2CCN(C)CC2)ncc1N(C)C(=O)C(C)(C)c1cc(C(F)(F)F)cc(C(F)(F)F)c1 | -73*
COc1ccc(-c2nc3n(c(=O)c2C#N)CCCS3)cc1 | 44
CSc1ccc2c(C)cc(N3CCC(CCC(N)=O)CC3)nc2c1 | -5
Nc1ncnc2c1ncn2CCOCP(=O)(O)O | 8
Nc1nnc(SCc2c(Cl)cccc2Cl)s1 | 80
C/C(=C\c1ccco1)CN1CCC(CNC(=O)c2ccoc2C)C1 (stereo not drawn) | -5
Cc1cccc(OC2CN(C(=O)CCc3n[nH]c(C)c3C)C2)c1 | -1
O=S(=O)(c1cccc2nsnc12)N1CCC2(CC1)Nc1ccccc1-n1cccc12 | 11
O=C1[C@@H]2C[C@H](O)CCN2C(=O)CN1CCc1ccccc1Cl | 2
COc1ccc(CC(=O)N2CCC3(CC2)Nc2cc(OC)ccc2-n2cccc23)cc1 | 51
NC(=O)N1CC[C@@H](OCC2CC2)[C@@H]1Cc1ccncc1 | -18
COc1cccc(-c2ccc(O)cc2)n1 | 28
CCS(=O)(=O)N1CCOC2CC(COc3ccccn3)CC21 (stereo not drawn) | 1
C[C@H](CCC(=O)O)[C@H]1CC[C@H]2[C@@H]3[C@@H](O)C[C@@H]4C[C@H](O)CC[C@]4(C)[C@H]3CC[C@]12C | 11
COc1ccc(-n2c(CC#N)nnc2SCc2c(C)c(C)c(C)c(C)c2C)cc1 | -89*
